GLA inh pH 4.5 – qHTS Assay for Inhibitors of Human alpha-Galactosidase at pH 4.5 | 230,000 tested, under 10 active | purified enzyme, 4-MU-alpha-Gal fluorescence, pH 4.5 | Alpha-galactosidase A (Homo sapiens), P06280 | activity change, negative = inhibition, % at 105 µM | AID 1467, 2008
Target sequence (P06280 whole entry, looked up): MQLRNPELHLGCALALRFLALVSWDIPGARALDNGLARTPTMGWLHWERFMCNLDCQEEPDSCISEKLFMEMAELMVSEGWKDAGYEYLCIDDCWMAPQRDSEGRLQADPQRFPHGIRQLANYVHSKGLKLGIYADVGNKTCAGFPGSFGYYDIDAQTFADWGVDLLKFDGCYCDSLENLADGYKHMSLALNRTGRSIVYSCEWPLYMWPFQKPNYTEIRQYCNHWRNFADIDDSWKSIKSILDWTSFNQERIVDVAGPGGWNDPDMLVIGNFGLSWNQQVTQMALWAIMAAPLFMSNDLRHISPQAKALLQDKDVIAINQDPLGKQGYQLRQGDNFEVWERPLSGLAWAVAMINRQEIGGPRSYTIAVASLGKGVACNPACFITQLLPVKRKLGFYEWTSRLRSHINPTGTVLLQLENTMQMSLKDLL
GLA spleen mod – qHTS Assay for Inhibitors and Activators of Human alpha-Galactosidase From Spleen Homogenate | 0.008% of 240,000 active | Alpha-galactosidase A (Homo sapiens), P06280 | human spleen homogenate, 4MU-alpha-Gal fluorescence, 40 min | Potency, µM (titrated, usually from 80 µM), hits mostly inhibitors
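Human spleen homogenate (1 ug) was the enzyme source, with 4-methylumbelliferyl-alpha-D-galactopyranoside (1 mM final) in pH 5.0 citrate buffer with 0.01% Tween-20. Compounds were titrated; after 40 min at 37C, NaOH/glycine stop, 4-MU fluorescence read; AC50 from Hill fits.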
GAA glycogen mod – qHTS Assay for Inhibitors and Activators of Human alpha-Glucosidase Cleavage of Glycogen | recombinant GAA, glycogen substrate, Amplex Red glucose oxidase fluorescence | Potency, µM (titrated, usually from 76.4 µM), actives largely listed as inhibitors | 0.38% of 300,000 active | Lysosomal alpha-glucosidase (Homo sapiens), P10253 | AID 2100, 2009;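 note: the screen sought inhibitors and activators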
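Recombinant enzyme (4 nM final) with compounds titrated up to 77 uM and bovine liver glycogen (30 ug) in citrate pH 5.0, 0.01% Tween-20, 37 C 40 min. Released glucose detected by Amplex Red/glucose oxidase (Ex 573/Em 610); AC50 from Hill fits.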
N370S GC – qHTS Assay for Inhibitors and Activators of N370S glucocerebrosidase as a Potential Chaperone Treatment of Gaucher Disease; Lysosomal acid glucosylceramidase (Homo sapiens), P04062; AID 2101, 2009; Potency, µM (doses to about 59.4 µM), hits mostly inhibitors; N370S GC spleen homogenate, 4MU-glucoside fluorescence; 0.092% of 330,000 active
GAA inh – qHTS Assay for Inhibitors of Human alpha-Glucosidase as a Potential Chaperone Treatment of Pompe Disease | Lysosomal alpha-glucosidase (Homo sapiens), P10253 | purified human GAA, 4-MU-alpha-glucoside fluorescence | Potency, µM (series often up to 76.9 µM), most hits filed as inhibitors | 0.005% of 200,000 active
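Compounds are titrated up to 77 uM against 4 nM human enzyme. Substrate 4-methylumbelliferyl-alpha-D-pyranoside (400 uM) reacts 20 min at room temperature in pH 5.0 buffer; liberated 4-methylumbelliferone is read at 440 nm.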
GAA spleen mod – qHTS Assay for Inhibitors and Activators of Human alpha-Glucosidase From Spleen Homogenate. human spleen homogenate, 4-MU-alpha-glucoside fluorescence. AID 2112, 2009. Lysosomal alpha-glucosidase (Homo sapiens), P10253. Potency, µM (series often up to 79.9 µM), actives largely listed as inhibitors. 0.006% of 240,000 active
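Human spleen homogenate (1 ug) incubated with compounds and 1 mM 4-methylumbelliferyl-alpha-D-glucopyranoside in pH 5.0 citrate/phosphate buffer, 37 C, 40 min. Stopped at pH 10; 4-MU fluorescence (Ex 365/Em 440 nm); AC50 by Hill fit.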
Numbers stand for hits; - = inactive; ? = inconclusive; . = no result shown; [ ] = dose if it differs, or a comment. Only some compounds are listed: those with a hit (about 0.41% of all), similar ones and a draw of the others. Calls come from the whole dose curve; as a rule, active = well fitted curve in the direction sought with a large enough effect; inconclusive = small, poorly fitted or top-dose-only effect, or another doubt; inactive = no such curve, though single readings can be large; an effect the other way counts as inactive or inconclusive.

SMILES	GLA inh pH 4.5	GLA spleen mod	GAA glycogen mod	N370S GC	GAA inh	GAA spleen mod
c1ccc(-c2nc(NCc3cccnc3)c3ccccc3n2)cc1	-	-	-	?	-	-
Cc1ccc(NS(=O)(=O)c2ccc(C(=O)N3CCOCC3)cc2)cc1	.	.	.	-	.	.
Cc1ccc2oc(=O)c(/C=C(\O)C(C)(C)C)nc2c1	-	-	6.31µM	-	-	-
CCC1Cc2cc(O)ccc2C2=C1c1ccc(O)cc1CC2CC (configuration not stated)	.	?	.	-	.	?
Oc1ccc(Nc2ncnc3ccccc23)cc1	.	.	22.4µM	-	.	.
CCOc1ccc(NC(=S)N(CCc2c(C)[nH]c3ccc(C)cc23)Cc2ccncc2)cc1	-	-	-	14µM	-	-
COc1ccc(NCc2nnc(SCC(=O)c3ccc(OC)cc3)n2C)cc1	-	-	12.5µM	-	-	-
CCc1ccc(O)c(N=Cc2cccc(C)c2O)c1	-	-	16µM	-	-	-
COc1ccc(C(=O)NNC(=S)NC(=O)C(C)(C)C)cc1	-	-	7.9µM	-	-	-
Cc1c(NC(=O)Nc2c(Cl)cccc2Cl)c(=O)n(-c2ccccc2)n1C	-	-	-	-	.	-
COC(=O)C(N)Cc1ccc(O)c(O)c1 (configuration not stated)	-	-	3.1µM	-	-	-
Cc1ccc(N2C(=O)CC(N3CCN(c4ccccn4)CC3)C2=O)cc1 (configuration not stated)	-	-	-	-	-	-
CCOC(=O)c1c(N)sc2c1CCCC2	-	-	35µM	-	-	-
O=C1NN(c2ccc(Cl)c(Cl)c2)C(=O)/C1=C/c1cccc(OC(=O)c2cccs2)c1	-	-	-	-	-	-
COc1ccc(NC2=C(Cl)C(=O)N(c3ccccc3)C2=O)c(OC)c1	.	-	-	-	-[15.4 µM]	-
Cc1c(N/C=C/C(=O)c2ccc(Cl)cc2)c(=O)n(-c2ccccc2)n1C	-	-	14.1µM	-	-	-
CC(=O)Nc1ccc(Nc2nnc(-c3ccc(C)c(S(=O)(=O)NCCO)c3)c3ccccc23)cc1	.	.	-	-	.	.
CCOc1ccc(N(CC(=O)Nc2ccc(C)cc2)S(=O)(=O)c2c(C)[nH]c(=O)[nH]c2=O)cc1	-	-	-	2.82µM	.	-
CCOC(=O)CNc1c(-c2ccc(O)cc2)nc2ccccn12	-	-	35.2µM	-	-	-
Cc1ccc(-c2nc(Nc3cccc(O)c3)c3ccccc3n2)cc1	.	.	-	?	.	.
Cc1ccc2oc(=O)c(/C=C(\O)c3cccs3)nc2c1	-	-	12.6µM	-	.	-
CCOC(=O)c1ccc(NC(=O)c2ccc3c(c2)NC(=O)c2ccccc2S3)cc1	.	.	-	.	.	.
CC(C)[N+]1(C)[C@@H]2CC[C@H]1CC(OC(=O)[C@@H](CO)c1ccccc1)C2 (some centres not stated)	-	-	.	-	.	-
CC(C)(C)OC(=O)NC(Cc1ccccc1)C(O)c1ccco1 (configuration not stated)	.	-	.	-	.	-
Cc1cc(C(F)(F)F)nn1CC(=O)NNC(=S)Nc1ccc(Cl)cc1	-	-	-	-	-	-
SMILES	GLA inh pH 4.5	GLA spleen mod	GAA glycogen mod	N370S GC	GAA inh	GAA spleen mod
Cc1cc(=O)[nH]c(N/N=C/c2c[nH]c3ccccc23)n1	-	-	-	-	-	-
C(=N\Nc1nc2ccccc2[nH]1)/c1c[nH]c2ccccc12	-	-	22µM	-	-	-
NC(=S)c1ccc[n+]([C@@H]2O[C@@H](COP(=O)([O-])OP(=O)(O)OC[C@H]3O[C@@H](n4cnc5c(N)ncnc54)[C@H](OP(=O)(O)O)[C@H]3O)C(O)C2O)c1 (some centres not stated)	-	-	.	-	.	-
CS(=O)(=O)Cc1nc2ccccc2oc1=O	-	-	5.58µM	-	-	-
O=C(Nc1ccc(Cl)c(Cl)c1)N(CCCN1CCOCC1)Cc1cccs1	-	-	-	12.6µM	-	-
CCc1nnc2c(Nc3cccc(F)c3)nc3ccc(C(=O)c4ccccc4)cc3n12	.	.	-	.	.	.
CC(=O)NCCc1ccc(O)c(O)c1	-	-	.	-	.	-
COc1ccc(C(=O)/C=C/Nc2c(C)n(C)n(-c3ccccc3)c2=O)cc1OC	-	-	3.14µM	-	?	-
CC(C)C[C@H](NC(=O)[C@H](CCCCN)NC(=O)[C@H](CCCNC(=N)N)NC(=O)[C@H](C)NC(=O)[C@H](CO)NC(=O)[C@H](CCCCN)NC(=O)[C@H](CCCNC(=N)N)NC(=O)[C@H](C)NC(=O)CNC(=O)[C@@H](NC(=O)[C@H](Cc1ccccc1)NC(=O)CNC(=O)CNC(=O)[C@@H](N)Cc1ccccc1)[C@@H](C)O)C(=O)N[C@@H](C)C(=O)N[C@@H](CC(N)=O)C(=O)N[C@@H](CCC(N)=O)C(=O)O	.	-	.	-	.	-
O=c1cc(-c2ccc(O)c(O)c2)oc2ccccc12	-	-	.	-	.	-
COc1cccc2c(SCC(=O)N/N=C/c3ccc(O)c(O)c3)cc(C)nc12	-	-	3.14µM	-	-	-
COc1ccc(/C=N/Nc2nccnc2Cl)c(OC)c1	-	-	?	-	-	-
O=C(NNc1cccc(Cl)n1)c1c(F)cccc1F	-	-	?	-	-	.
CCc1ccccc1Nc1ccc(C(=O)O)cc1N	-	-	3.1µM	-	-	-
Cc1ccc(CNc2nc3c([nH]2)c(=O)n(C)c(=O)n3C)cc1	-	-	-	-	-	-
CCOC(=O)Cc1csc(NC(=O)Nc2ccc(OC(F)(F)F)cc2)n1	-	-	-	-	-[15.4 µM]	-
CC(C)Oc1ccc(CNC(=O)c2ccc(NC(=O)N3CC(C)Sc4ccccc43)cc2)cc1 (configuration not stated)	.	.	-	.	.	.
COc1ccc(OC)c(-c2nnc3n2N=C(c2c(OC)cccc2OC)CS3)c1	.	-	.	-	.	-
CCOc1ccc(N(CC(=O)Nc2ccc(OC)cc2)S(=O)(=O)c2c(C)[nH]c(=O)[nH]c2=O)cc1	-	-	-	?	-	-
O=C(O)Cc1ccc2ocnc2c1	-	-	22µM	-	-	-
O=c1oc2ccc(Cl)cc2nc1/C=C(\O)c1ccco1	-	-	7.1µM	-	.	-
CCC(=O)[C@]12O[C@@]3(C4C(=O)OCCC41)N(CC)C(C)=C(C(=O)OC)C(c1ccccc1)N3C2=O (some centres not stated)	.	-[17.5 µM]	.	-[12.8 µM]	.	-[17.4 µM]
Cc1noc(/C=C/c2cccs2)c1S(=O)(=O)N1CCC(C(=O)Nc2ccc(F)c(Cl)c2)CC1	.	.	-	.	.	.
COC(=O)C1=C(C(=O)OC)[C@@H]2N(Cc3ccccc3)c3ccccc3[C@@]23C[C@@H](C(=O)OC)N(C(=O)c2ccco2)C3=N1	-	-[17.5 µM]	.	-[12.8 µM]	.	-[17.4 µM]
